# DAX1 inh-1 – DAX1 (NR0B1) inhibition, primary screen; HEK293T StAR-luciferase reporter, SF-1/DAX-1 repression relief; inhibition, % at 6.8 µM; actives 1.1% (n = 370,000); AID 652010;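 active means inhibition above the mean over all tested compounds plus 3 SD, cut at about 3.6% in these data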;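 further: 0% = DAX-1 cells with DMSO and 100% = cells lacking DAX-1 with DMSO; higher inhibition means more luminescence from relief of DAX-1 repression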
# hgDAF12 agonist – hgDAF-12 agonism, primary luciferase screen; HEK293 GAL4-hgDAF12 UAS-luciferase reporter, agonist luminescence; normalized to butyrate control; activation, % at 6.8 µM; actives 1.8% (n = 370,000); AID 687014;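 active means activation above a cutoff set at the mean of all screened compounds plus 3 SD, cut at about 10% in these data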;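 further: 0% = DMSO wells and 100% = sodium butyrate wells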
# ssDAF-12 act – S. stercoralis DAF-12 activation, primary screen. AID 652126. activation, % at 6.8 µM. HEK293 ssDAF-12/GRIP1 lit1-tk-luc reporter, luminescence; % of 3 µM dafachronic acid response. actives 1% (n = 370,000);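 active means activation above the mean over all tested compounds plus 3 SD, cut at about 0.9% in these data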;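 further: 0% = DMSO-only wells and 100% = 3 µM delta7-dafachronic acid wells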
# DAX1 inh-2 – inhibits human nuclear receptor DAX1 | P51843 | HEK293 Gal4-DAX1 luciferase reporter, luminescence | actives 0.99% (n = 340,000) | inhibition, % at 6.75 µM;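 active means inhibition above the mean over all tested compounds plus 3 SD, cut at about 4.2% in these data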;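 further: 0% = DAX1-transfected cells with DMSO and 100% = empty-vector control cells with DMSO; inhibition shows as a rise in luminescence from relieved DAX1 repression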
# Target sequence (P51843 207-470 limits assumed): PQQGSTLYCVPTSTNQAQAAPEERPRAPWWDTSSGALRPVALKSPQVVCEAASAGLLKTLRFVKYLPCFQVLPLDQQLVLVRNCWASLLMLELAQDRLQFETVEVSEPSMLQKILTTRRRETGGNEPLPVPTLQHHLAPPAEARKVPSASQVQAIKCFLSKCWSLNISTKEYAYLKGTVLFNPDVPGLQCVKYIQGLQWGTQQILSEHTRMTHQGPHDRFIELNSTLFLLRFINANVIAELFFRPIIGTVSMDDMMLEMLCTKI
# hcDAF12 agonist – H. contortus DAF-12 activation, primary screen; HEK293 hcDAF-12 lit1-tk-luc reporter, luminescence; 0% DMSO, 100% Δ7-dafachronic acid; AID 652067; activation, % at 6.8 µM; actives 1.4% (n = 370,000);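 active means activation above the mean of all tested compounds plus 3 SD, cut at about 5.5% in these data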;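 further: 100% = response to 3 µM Δ7-dafachronic acid high control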
# LXR ag – activates human LXR-beta, counter-screen for hcDAF-12 agonists; AID 743027; HEK293 Gal4-LXR tk-luc reporter, luminescence, 24 h; normalized: DMSO 0%, positive control 100%; shares compounds with hcDAF12 agonist; activation, % at 6.8 µM; 3,400 tested, under 10 active;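 active means mean percent activation of the reporter above a cutoff set as the average over tested compounds plus their standard deviation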
# hcDAF12 ag – confirmation of H. contortus DAF-12 agonists | shares compounds with hcDAF12 agonist | HEK293 hcDAF-12 lit1-tk-luc reporter, luminescence; % of Δ7-dafachronic acid response | activation, % at 6.8 µM | actives 61% (n = 3,400);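 active means mean activation across triplicate tests above the threshold derived from the earlier primary screen, cut at about 5.5% in these data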;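 further: 0% = DMSO only wells and 100% = 3 µM Δ7-dafachronic acid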
# hgDAF12 conf – confirmation of H. glycines DAF-12 agonists | HEK293 GAL4-hgDAF12 luciferase reporter, agonist mode; percent of butyrate response | actives 80% (n = 3,300) | activation, % at 6.8 µM | AID 743050 | shares compounds with hgDAF12 agonist;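 active means mean activation over triplicate wells above the hit cutoff derived from the earlier primary screen, cut at about 11% in these data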;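 further: 0% = DMSO low control and 100% = 2 mM sodium butyrate high control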
# LXR ag 2 – counter-screen for DAF-12 agonists: agonists of human LXR-beta | shares compounds with hgDAF12 agonist | HEK293 Gal4-LXR luciferase reporter, 24 h | activation, % at 6.8 µM | 3,300 tested, under 10 active | AID 743051;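 active means mean activation of the triplicate above a set limit carried over from the primary screen, none filed active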
# The depositor's hits bear a star; . = not tested or not shown. Sampled rows, rich in hits. Any-hit rate of the full collection: about 4.1%.
SMILES,DAX1 inh-1,hgDAF12 agonist,ssDAF-12 act,DAX1 inh-2,hcDAF12 agonist,LXR ag,hcDAF12 ag,hgDAF12 conf,LXR ag 2
CCOc1ccc(NC(=O)c2nsc(Cl)c2Cl)cc1,4.4*,18*,0.9*,4,7.2*,1,6.6*,18*,1
CCN1C[C@@H]2[C@@H]3C(=O)N(C)C(=O)[C@@H]3[C@](CC)(C1=O)N2C(=O)c1ccccc1,0,1,-2,0,-1,.,.,.,.
CN(C)c1ccc(S(=O)(=O)NCC(=O)N2CCN(S(=O)(=O)c3cccc(F)c3)CC2)cc1[N+](=O)[O-],1,-2,-1,0,0,.,.,.,.
O=C(NNC(=S)Nc1cccc2ccccc12)c1cccc(Br)c1,0,0,0,0,6,.,.,.,.
COc1ccc(-n2c(SCC(=O)c3ccc4ccccc4c3)nnc2-c2ccccc2)cc1,-1,0,-1,.,-3,.,.,.,.
CC(C)c1ccc(NC(=O)COc2ccc(F)cc2C(=O)c2cnn(-c3ccccc3)c2)cc1,4.1*,18*,2.2*,1,12*,1,14*,17*,0
Cc1ccsc1/C=C/c1ccc2cccc(O)c2n1,3,17*,1.8*,3,15*,2,14*,22*,1
COC(=O)c1ccc2nc(C3CCCCC3)c(CC(C)(C)C)n2c1,-1,-1,-1,.,-1,.,.,.,.
Cc1csc(NC(=O)/C=C/c2ccco2)n1,2,14*,-1,0,6.6*,1,3,13*,1
COc1cccc(NC2SC(=O)N(c3ccccc3)C2=O)c1 (stereo not drawn),5.5*,14*,0,1,7.1*,0,3,11*,0
CCOC(=O)c1ccc(NC(=O)c2nn(CC)cc2Br)cc1,1,2,-2,2,-2,.,.,.,.
COc1ccc(NC(=O)CSc2ccccn2)cc1,1,5,-1,0,1,.,.,.,.
Cc1ccc(-c2nc3ccc(Cl)cn3c2Cc2cccc(Cl)c2)cc1,4.1*,14*,0,.,6.6*,1,3,8,0
O=C(CN1C(=O)CCC1=O)Nc1nc(-c2ccccn2)cs1,1,1,-1,1,-1,.,.,.,.
CCCCCN1CCCCC(NC(=O)c2ccc(F)c(F)c2)C1=O (stereo not drawn),1,-1,-2,.,0,.,.,.,.
Brc1ccc(-n2cnc(-c3ccccc3)c2)cc1,3,20*,0,5.4*,7.2*,1,3,20*,1
O=[N+]([O-])c1ccccc1/C=C/c1ccc2ccccc2n1,2,16*,2.1*,7.1*,18*,2,12*,20*,1
C=CCN(C(=O)[C@@H](C)[C@@H](O)c1ccc2ccccc2c1)c1ccccc1,-2,0,0,.,0,.,.,.,.
CN(C)c1ccc(-c2nc3ccccn3c2/N=C/c2ccc(Br)cc2)cc1,3,16*,1.4*,0,7.5*,1,5,8,1
CCCC(=O)Nc1ccc(C(=O)COC(=O)C2CC2C)cc1 (stereo not drawn),3,4,0,0,2,.,.,.,.
CC(=O)Nc1cc2nn(-c3ccccc3)nc2cc1C,2,18*,1.4*,-1,7.0*,2,5,19*,1
CC(=O)c1c(C)oc2c1cc(O)c1ccccc12,0,0,-1,1,0,.,.,.,.
NC(=O)c1c(NC(=O)c2ccc(F)cc2)sc2c1CCC2,2,15*,2.0*,2,13*,1,12*,20*,1
Cc1nc(NC(=S)NC(=O)c2ccccc2)sc1C,1,14*,0,5.3*,8.0*,1,15*,14*,1
CCOC(=O)c1c(C)oc2c1c(C(c1cccnc1)N1CCOCC1)c(O)c1ccccc12 (stereo not drawn),3,13*,2.6*,4.9*,10*,1,5.7*,8,0
SMILES,DAX1 inh-1,hgDAF12 agonist,ssDAF-12 act,DAX1 inh-2,hcDAF12 agonist,LXR ag,hcDAF12 ag,hgDAF12 conf,LXR ag 2
Cc1ccc(NC(=O)c2cnn(-c3ccccc3)c2C)c(C)c1,1,7,0,2,2,.,.,.,.
Oc1cccc2ccc(/C=C/c3cccs3)nc12,2,20*,2.3*,4,17*,1,12*,20*,1
C/C(=N/NC(=O)c1ccccc1)C(=O)O,1,-1,-1,0,1,.,.,.,.
Oc1c(-c2cc(-c3ccco3)[nH]n2)ccc2ccccc12,3.6*,20*,2.6*,4,13*,2,15*,25*,1
Cc1ccc(-c2nc(-c3nccc4ccccc34)oc2-c2ccccc2)cc1,3,17*,1,4,7.7*,1,9.5*,16*,1
Cc1ccc(N2Cc3ccccc3OC(C)C2=O)cc1 (stereo not drawn),1,0,-2,0,1,.,.,.,.
Cc1ccc(-c2nc(N/N=C/c3cccnc3)c3ccccc3n2)cc1,1,14*,2.9*,-2,13*,2,12*,21*,1
O=C1/C(=C/c2ccccn2)COc2ccccc21,0,0,-2,0,-1,.,.,.,.
Cc1[nH]c2ccccc2c1C(=O)c1c(N)[nH]c(C(=O)c2ccccc2)c1-c1ccc(Cl)cc1,1,0,-1,.,2,.,.,.,.
Cc1ccc(C(=O)C2CCN(CC(=O)NC(C)C)CC2)cc1,1,-1,-2,.,-1,.,.,.,.
O=C(N/N=C/c1cccc2ccccc12)c1cccs1,3,17*,1,4.5*,8.2*,1,7.3*,16*,1
C=CCn1c(C)cc(C(=O)CSc2nc3ccccc3c(=O)[nH]2)c1C,1,4,-1,-1,-1,.,.,.,.
O=C(/C=C/c1ccco1)Nc1ccc2c(c1)OCCO2,4.4*,16*,0,0,7.5*,1,8.9*,18*,1
c1csc(C2=NNC(=NC3CCCCC3)SC2)c1,3,17*,1.5*,.,10*,1,6,16*,1
CC(C)(C)c1ccc(-c2nnc(SCC(=O)Nc3ccc(S(=O)(=O)Nc4nccs4)cc3)n2-c2ccc(Cl)cc2)cc1,1,3,-1,.,-1,.,.,.,.
Cc1nc2nc(-c3cccs3)[nH]c2cc1Br,1,23*,1.0*,3,8.9*,1,8.3*,22*,1
O=C(Nc1ccc2ccccc2n1)c1ccccc1Br,2,19*,3.8*,1,16*,1,9.5*,18*,1

# High-throughput results as filed in PubChem.
